# Screening data (PubChem BioAssay)
# In the library only some 19% were active in any assay of this set; here they are far more common.
# DT40 TDP1 no CPT: qHTS for Inhibitors of human tyrosyl-DNA phosphodiesterase 1 (TDP1): qHTS in cells in absence of CPT | DT40 Tdp1-/- hTDP1 cells, no CPT, ATP luminescence, 48 h | Potency, µM (doses to about 46.2 µM), without a hit: at the top dose activity change, negative = growth inhibition, most hits filed as inhibitors | 15% of 420,000 active | AID 686978, 2013; also: potency is read from the fitted curve at half-maximal effect; nearly all actives have a fitted effect of over 55% in size
#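 Growth of hTDP1-complemented DT40 Tdp1-knockout cells is measured by ATP luminescence after at least 48 hr compound exposure at 37 °C, with DMSO substituting for the 20 nM CPT used in the parallel screen.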
# HT1080 IDH1KD tx: toxicity to HT-1080 IDH1 knockdown cells (counter line); Potency, µM (series often up to 46.1 µM), for inactives: at the top dose activity, negative = toxicity, actives largely listed as cytotoxic; HT-1080 IDH1 knockdown viability, ATP luminescence, 48 h; AID 686971; 2% of 360,000 active;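 also: potency is read from the fitted curve at half-maximal effect; 0% = DMSO wells and -100% = cell-free medium wells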
#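 After a 2 h attachment period, IDH1KD HT-1080 cells took pin-transferred compound for 48 h at 37 °C; ATP-based luminescence after 10 min room-temperature reagent incubation reported viability.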
# HT1080-NT tox: kills 2HG-producing HT-1080-NT fibrosarcoma cells; HT-1080-NT fibrosarcoma viability, CellTiter-Glo ATP luminescence, 48 h; 1.6% of 360,000 active; Potency, µM (highest dose often 46.1 µM), for inactives: top-dose activity, negative = less viability, actives largely listed as cytotoxic;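 also: NT is the 2HG producing partner of a matched IDH1 knockdown line; potency is read from the fitted curve at half-maximal effect; 0% = DMSO-treated cells and -100% = media-only wells without cells; nearly all actives have a fitted effect of over 55% in size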
#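 HT-1080-NT; 750 cells/well; 5% FBS RPMI; 48 h compound, 37 degrees C; CellTiter-Glo luminescence; curve fitting and curve-class assignment.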
# IL1B secr inh: inhibitors of inflammasome signaling (IL-1 beta secretion). THP-1 LPS/ATP IL-1B secretion, AlphaLISA, 16 h; stronger effect = lower value. activity change, % at 57.5 µM. 4.7% of 360,000 active; in the data active = activity change below about -50%; inconclusive = mostly about -30% to -49%
#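 Secreted IL-1B measured by AlphaLISA bead assay after 16 h compound exposure of THP-1 cells; compounds (final up to 57.5 uM) added 1 h before LPS (250 ng/mL) and ATP (1.25 mM) stimulation; lower signal means less secretion.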
# TDP1 cell CPT: DT40-hTDP1 cell growth loss with CPT | chicken DT40 Tdp1-/-;hTDP1 cells + 20 nM CPT, ATP luminescence, 48 h | Potency, µM (doses to about 46.2 µM), inactives show top-dose activity change, negative = growth inhibition, most hits filed as inhibitors | 12% of 420,000 active | AID 686979; also: potency is read from the fitted curve at half-maximal effect; nearly all actives have a fitted effect of over 55% in size
#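 Chicken DT40 Tdp1-/- cells stably complemented with human TDP1 were seeded at 400 cells/well in medium containing 20 nM camptothecin, exposed to pin-transferred compounds, and grown at 37 °C for at least 48 hr. Viability was read as ATP luminescence.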
# ELG1 repair inh: blocks ELG1-dependent DNA repair in HEK293T cells. HEK293T ELG1-luciferase reporter, luminescence, 16 h; DNA damage induced by 5-fluorouridine. Potency, µM (top dose mostly 46.1 µM), without a hit: top-dose activity change, negative = inhibition, usual class: inhibitors. 2.3% of 330,000 active; also: potency is read from the fitted curve at half-maximal effect; nearly all actives have a fitted effect of over 55% in size
#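 5-Fluorouridine DNA damage + compound/DMSO, 2,000 cells/well, 16 h, 37 °C/5% CO2. ONE-Glo, 30 min RT, luminescence. Readout = decrease in reporter signal.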
# The depositor's hits bear a star; ? = inconclusive; . = no result shown; [ ] = remark or other dose. Unless noted, calls follow the shape of the dose curve; as a rule, active = well fitted curve in the direction sought with a large enough effect; inconclusive = small, poorly fitted or top-dose-only effect, or another doubt; inactive = no such curve, though single readings can be large; an effect the other way counts as inactive or inconclusive. Unless noted, % is scaled to controls: 0 for no effect and ±100 for the full control effect.
SMILES,DT40 TDP1 no CPT,HT1080 IDH1KD tx,HT1080-NT tox,IL1B secr inh,TDP1 cell CPT,ELG1 repair inh
COc1ccccc1CNc1ccnc(-c2cccc(NS(C)(=O)=O)c2)n1,-16.8%,.,.,.,?,.
COc1ccc(-c2nnn(CC(=O)N(CC(=O)NC3CCCC3)Cc3cccs3)n2)cc1OC,-22.8%,-18.0%,4.5%,-13.1,-14.6%,?
CCN=c1scc(-c2ccc3c(c2)NC(=O)CO3)n1N=C1CCCC1,8.2µM*,?,?,-5.1,?,?
COc1cc(NC(=O)Cn2c(=O)oc3cc(S(=O)(=O)N4CCCCCC4)ccc32)cc(OC)c1,20.6µM*,.,.,.,14.6µM*,.
CN(C)c1ccc(C=C2c3ccccc3-c3ccccc32)cc1,22.4µM*,.,.,.,?,.
Cc1c(Cl)c([N+](=O)[O-])nn1CCCC(=O)Nc1cc(Oc2ccccc2)cc([N+](=O)[O-])c1,?,-0.2%,-0.7%,20.8,20.6µM*,2.6%
Cc1ccc(NC(=O)CCS(=O)(=O)c2ccc(Br)s2)cc1,?,-10.2%,-6.9%,21.9,-20.7%,1.2%
Cc1ccc2c(c1)N(C(=O)C1CCN(S(=O)(=O)c3c(C)noc3/C=C/c3ccccc3F)CC1)CCO2,?,.,.,.,-6.5%,.
Cc1ccc(/C=N/N2CCN(C3c4ccccc4-c4ccccc43)CC2)o1,18.4µM*,-12.4%,5.1%,-13.1,?,-2.2%
CN(C)S(=O)(=O)c1cccc(NC(=O)c2ccc3c(c2)S(=O)(=O)N=C2CCCCCN23)c1,.,.,.,.,.,-13.0%
C[C@@H]1CN([C@@H](C)CO)C(=O)c2cc(Br)cnc2O[C@H]1CN(C)C(=O)C1CC1,-15.5%,10.8%,2.8%,-5.1,4.9%,.
COc1ccc2c(CNCCc3cccs3)c(C(=O)O)n(Cc3ccccc3C)c2c1,5.17µM*,.,.,.,8.2µM*,.
CCCCCCSc1cccc(-c2nc3ccc(Cl)cn3c2NCc2ccccc2)c1,23.1µM*,6.5%,-4.1%,-6.1,20.6µM*,23.4%
N=c1c2c(ncn1CCN1CCOCC1)Oc1ccc3ccccc3c1C2c1ccccc1 (stereo not drawn),20.5%,-7.2%,-1.4%,?,-10.3%,-8.0%
CCN(C(=S)NC(=O)c1ccccc1Br)C1CCCCC1,?,3.3%,7.1%,0.0,16.4µM*,5.4%
O=C(c1cc(COc2c(F)cccc2F)on1)N1CCC(c2ccccc2Cl)C1 (stereo not drawn),-17.7%,0.0%,-9.7%,-18.1,-0.8%,6.9%
COc1ccc(C)cc1S(=O)(=O)N1CCN(C(=O)c2ncoc2-c2ccccc2F)CC1,?,1.9%,1.7%,13.5,-1.0%,4.3%
CCN(c1ccccc1)c1ccc2cc(S(=O)(=O)N3CCCC3)ccc2n1,20.6µM*,.,.,.,25.9µM*,.
Cc1ccc(/C=C2/SC(=S)N(CC(=O)Nc3ncc(Cc4ccc(C)cc4)s3)C2=O)cc1,11.6µM*,19.2%,16.5%,-2.1,23.1µM*,-1.4%
O=C(/C=C/c1ccccc1)Nc1ccc2c(c1)OCCO2,1.6%,8.0%,15.1%,?,-3.8%,?
CC1(NC(=O)/C=C/c2nc3ccccc3s2)CCS(=O)(=O)C1 (stereo not drawn),-3.1%,4.8%,-1.4%,6.8,4.9%,?
CCCCCCCCN1C(=O)[C@H](CC(=O)NCCCOCCCC)C[C@@]2(C(=O)OC)CC(C)(C)CC=C12,14.6µM*,?,-3.4%,-10.6,?,.
CC(C)N1C/C(=C/c2ccsc2)C(=O)/C(=C/c2ccsc2)C1,5.8µM*,?,?,-95.6*,2.91µM*,18.4µM*
C/C(=N\N(Cc1ccccc1)c1ccccc1)c1cccnc1,?,-11.3%,1.2%,-51.2*,?,-9.1%
Cc1c(NC(=O)Nc2ccc(C#N)cc2)c(=O)n(-c2ccccc2)n1C,-13.9%,-1.1%,-8.3%,-4.3,2.1%,?
SMILES,DT40 TDP1 no CPT,HT1080 IDH1KD tx,HT1080-NT tox,IL1B secr inh,TDP1 cell CPT,ELG1 repair inh
COc1ccccc1C(CNC(=O)c1cccc(S(=O)(=O)N2c3ccccc3CC2C)c1)N(C)C (stereo not drawn),14.6µM*,-5.2%,?,-53.9*,?,.
CCCCNC(=O)O[C@@H]1C[C@@H]2CCN3C(=O)CCC[C@H]([C@H]1CC)[C@H]23,10µM*,13.1%,15.5%,9.3,14.1µM*,19.5%
CCOC(=O)C1=CCC(c2ccccc2C(F)(F)F)N(S(=O)(=O)c2ccc(C)cc2)C1 (stereo not drawn),23.1µM*,?,-22.2%,-7.1,23.1µM*,.
COc1ccc(CCN2CCCC(CN(C)Cc3cc(Cl)c(O)c(OC)c3)C2)cc1 (stereo not drawn),?,-19.3%,-22.7%,-11.2,-24.3%,-0.6%
O=C(N/N=C\c1cccnc1)c1ccccc1O,-4.9%,21.5%,18.5%,-16.6,8.9%,?
COc1ccccc1CC(=O)Nc1ncc(C)s1,16.4µM*,-1.8%,0.0%,5.1,?,-8.0%
COc1ccc(-c2c(C(C)=O)c(C)nc3sc4c(=N)n(N)cnc4c23)cc1,?,-4.1%,-13.6%,-25.0,25.9µM*,?
CCC(C)NC(=O)Cn1c(=O)n(-c2ccc(C)c(C)c2)c(=O)c2c3c(sc21)CCCCC3 (stereo not drawn),-4.5%,.,.,.,0.5%,.
O=C(N/N=C/c1cc(Br)ccc1O)c1ccccc1Cl,0.92µM*,16.4µM*,?,53.3,0.651µM*,?
